# Results filed as inconclusive are left out. Activity calls are given as the source filed them. How the source made its calls: active means hit-call score of the fitted dose curve at least 0.9, where 1 is the maximum; inconclusive means response in the unintended direction; inactive means score below 0.9.
# Tested on: rat CYP2C6, gene 293989
# Assay: NVS_ADME_rCYP2C6: NovaScreen (NVS) CYP450-related Enzyme Activity (ADME) Assay for rat CYP2C6 (AID 2283120)
# Summary of the method: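 Cell-free recombinant rat CYP2C6 with fluorogenic substrate, read by fluorescence 1 h after dosing; acetonitrile as negative control. Primary screen at 10 uM in duplicate, actives then in concentration-response up to 20 uM.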
row,Compound,AC50
1,CC(C)NC(=O)N1CC(=O)N(c2cc(Cl)cc(Cl)c2)C1=O,2.38 µM (active)
2,COP(=S)(OC)SCn1nnc2ccccc2c1=O,0.634 µM (active)
3,COC(=O)c1c(C(F)F)nc(C(F)(F)F)c(C2=NCCS2)c1CC(C)C,3.59 µM (active)
4,COP(=S)(OC)Oc1ccc([N+](=O)[O-])c(C)c1,0.177 µM (active)
5,CCCCOCN(C(=O)CCl)c1c(CC)cccc1CC,3.34 µM (active)
6,CO/N=C(/C1=NOCCO1)c1ccccc1Oc1ncnc(Oc2ccccc2Cl)c1F,1.74 µM (active)
7,CCN(CC)C(=O)C(C)Oc1cccc2ccccc12 (configuration not stated),4.21 µM (active)
8,CCOP(=S)(OCC)Oc1nc(Cl)n(C(C)C)n1,0.837 µM (active)
9,CSC(=O)c1c(C(F)F)nc(C(F)(F)F)c(C(=O)SC)c1CC(C)C,2.99 µM (active)
10,CCCCC(O)(Cn1cncn1)c1ccc(Cl)cc1Cl (configuration not stated),3.59 µM (active)
11,CCNP(=S)(OC)O/C(C)=C/C(=O)OC(C)C (configuration not stated),0.151 µM (active)
12,CCN(CC)c1nc(C)cc(OP(=S)(OC)OC)n1,0.723 µM (active)

# Biological target: rat CYP2C13, Cyp2c13 (gene 171521) (UniProt P20814)
# Assay: NVS_ADME_rCYP2C13: NovaScreen (NVS) CYP450-related Enzyme Activity (ADME) Assay for rat CYP2C13 (AID 2283121)
# Summary of the method: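 Recombinant rat CYP2C13 with fluorogenic substrate, 0.75 h cell-free incubation; primary screen in duplicate at 10 uM, actives followed in concentration series. Fluorescence loss relative to acetonitrile control indicates inhibition.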
# Sequence of rat CYP2C13, Cyp2c13 (gene 171521) (P20814 whole entry, looked up): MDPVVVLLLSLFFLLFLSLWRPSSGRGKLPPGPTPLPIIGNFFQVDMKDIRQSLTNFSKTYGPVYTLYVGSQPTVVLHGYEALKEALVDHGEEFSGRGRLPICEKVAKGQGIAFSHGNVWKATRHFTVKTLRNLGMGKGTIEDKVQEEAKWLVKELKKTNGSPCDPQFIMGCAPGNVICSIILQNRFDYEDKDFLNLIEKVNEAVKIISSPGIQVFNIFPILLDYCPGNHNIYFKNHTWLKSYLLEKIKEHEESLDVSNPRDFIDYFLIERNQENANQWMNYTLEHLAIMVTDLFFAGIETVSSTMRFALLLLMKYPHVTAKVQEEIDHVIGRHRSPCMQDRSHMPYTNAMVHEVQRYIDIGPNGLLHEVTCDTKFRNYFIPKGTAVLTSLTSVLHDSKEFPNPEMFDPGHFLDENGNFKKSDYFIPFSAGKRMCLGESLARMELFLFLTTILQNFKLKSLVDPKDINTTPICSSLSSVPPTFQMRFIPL
row,Compound,AC50
1,COP(=S)(OC)SCn1nnc2ccccc2c1=O,3.03 µM (active)
2,COP(=S)(OC)Oc1ccc([N+](=O)[O-])c(C)c1,10 µM (active)
3,CC(C)(C)C(=O)C(Oc1ccc(Cl)cc1)n1cncn1 (configuration not stated),0.246 µM (active)
4,CCCCOCN(C(=O)CCl)c1c(CC)cccc1CC,10 µM (active)
5,CCCCC(C#N)(Cn1cncn1)c1ccc(Cl)cc1 (configuration not stated),4.37 µM (active)
6,COc1ccc(-c2ccccc2)cc1NNC(=O)OC(C)C,1.17 µM (active)
7,CCCCC(O)(Cn1cncn1)c1ccc(Cl)cc1Cl (configuration not stated),0.655 µM (active)
8,CCNP(=S)(OC)O/C(C)=C/C(=O)OC(C)C (configuration not stated),7.31 µM (active)

# Biological target: rat CYP2D1, Cyp2d1 (gene 266684) (UniProt P10633)
# Assay: NVS_ADME_rCYP2D1: NovaScreen (NVS) CYP450-related Enzyme Activity (ADME) Assay for rat CYP2D1 (AID 2283122)
# Protocol: NVS_ADME_rCYP2D1 is a biochemical, single-readout assay that uses extracted gene-proteins in a cell-free assay. Measurements were taken 0.75 hour after chemical dosing in a 96-well plate.NVS_ADME_rCYP2D1 is one of one assay component(s) measured or calculated from the NVS_ADME_rCYP2D1 assay. It is designed to make measurements of enzyme activity, a form of enzyme reporter, as detected with fluorescence intensity signals by Fluorescence technology.Data from the assay component NVS_ADME_rCYP2D1 was analyzed into 1 assay endpoint. This assay endpoint, NVS_ADME_rCYP2D1, was analyzed in the positive analysis fitting direction relative to Acetonitrile as the negative control and baseline of activity. Using a type of enzyme reporter, loss-of-signal activity can be used to understand changes in the enzymatic activity as they relate to the gene Cyp2d1. Furthermore, this assay endpoint can be referred to as a primary readout, because this assay has produced multiple assay endpoints where this one serves a enzymatic activity function. To generalize the intended target to other relatable targets, this assay endpoint is annotated to the cyp intended target family, where the subfamily is xenobiotic metabolism.
# Binding assays used specific radioligands (tritiated, iodinated) with non-radioactive competitive displacement ligands in agonist or antagonist protocols (as indicated) and various reference compounds and inhibitors to titrate specific binding to receptors and transporters. Most enzyme assays (CYPs, kinases, phosphatases, proteases, HDACs) used recombinant protein and specific substrates (fluorescence mostly, some colorimetric and radioactive) and inhibitors, followed by a biochemical separation of substrate and product. All assays for the biochemical HTS were initially run in duplicate at a single concentration (10 uM for CYP450 assays and 25 uM for all others). Assay-chemical combinations meeting a pre-defined threshold (e.g., 30% inhibition and other criteria defined below) were then run in singleton concentration-response format with maximum concentration of 20 uM for CYPs and 50 uM for all others. Each assay was run with positive and negative controls, and concurrent controls on every plate. The follow-up (secondary) screen tested active chemical-pairs in concentration series, as well as a few additional assays not tested in the primary screen, some selected negative inactives, and several cases re-run in the concentration series for confirmatory purposes.
# Sequence of rat CYP2D1, Cyp2d1 (gene 266684) (P10633 whole entry, looked up): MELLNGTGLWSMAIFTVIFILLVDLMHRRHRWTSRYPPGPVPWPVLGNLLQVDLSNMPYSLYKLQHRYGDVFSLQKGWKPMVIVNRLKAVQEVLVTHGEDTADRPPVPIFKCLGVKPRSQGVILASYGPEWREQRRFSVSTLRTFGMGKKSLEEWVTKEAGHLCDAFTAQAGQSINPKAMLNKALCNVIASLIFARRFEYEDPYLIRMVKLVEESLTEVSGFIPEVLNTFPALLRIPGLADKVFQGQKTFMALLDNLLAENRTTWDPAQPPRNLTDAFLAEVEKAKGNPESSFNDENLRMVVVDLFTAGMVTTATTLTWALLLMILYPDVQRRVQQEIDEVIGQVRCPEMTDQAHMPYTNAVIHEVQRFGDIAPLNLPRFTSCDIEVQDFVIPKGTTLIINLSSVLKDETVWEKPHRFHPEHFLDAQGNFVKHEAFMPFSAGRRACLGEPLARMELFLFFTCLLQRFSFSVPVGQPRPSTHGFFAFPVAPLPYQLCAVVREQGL
row,Compound,AC50
1,COP(=S)(OC)SCn1nnc2ccccc2c1=O,6.92 µM (active)
2,COC(=O)c1c(C(F)F)nc(C(F)(F)F)c(C2=NCCS2)c1CC(C)C,5.48 µM (active)
3,CC(C)(C)C(=O)C(Oc1ccc(Cl)cc1)n1cncn1 (configuration not stated),6.43 µM (active)
4,CCCCC(C#N)(Cn1cncn1)c1ccc(Cl)cc1 (configuration not stated),8.64 µM (active)
5,Nc1cnn(-c2ccccc2)c(=O)c1Cl,2.37 µM (active)
6,CCCCC(O)(Cn1cncn1)c1ccc(Cl)cc1Cl (configuration not stated),0.951 µM (active)
7,CCC(C)n1c(=O)[nH]c(C)c(Br)c1=O (configuration not stated),3.93 µM (active)
8,CC(C)=CC1C(C(=O)OCc2coc(Cc3ccccc3)c2)C1(C)C (configuration not stated),5.37 µM (active)

# Tested on: rat CYP3A1, gene 25642
# Assay: NVS_ADME_rCYP3A1: NovaScreen (NVS) CYP450-related Enzyme Activity (ADME) Assay for rat CYP3A1 (AID 2283126)
# Summary of the method: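 Cell-free recombinant CYP assay with fluorescent substrate, read 0.5 h after dosing. Screened at 10 uM in duplicate, hits at up to 20 uM in concentration-response; loss of signal versus acetonitrile baseline.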
Compound,AC50,outcome
CC(C)NC(=O)N1CC(=O)N(c2cc(Cl)cc(Cl)c2)C1=O,2.27 µM (active),–
Cc1ccc(N=CN(C)C=Nc2ccc(C)cc2C)c(C)c1,4.8 µM (active),–
COP(=S)(OC)SCn1nnc2ccccc2c1=O,3.02 µM (active),–
COC(=O)c1c(C(F)F)nc(C(F)(F)F)c(C2=NCCS2)c1CC(C)C,2.32 µM (active),–
CC(C)N1C(=O)N(c2ccccc2)CSC1=NC(C)(C)C,5.84 µM (active),–
COP(=S)(OC)Oc1ccc([N+](=O)[O-])c(C)c1,8.22 µM (active),–
CCOP(=O)(OCC)Oc1nc(Cl)c(Cl)cc1Cl,7.93 µM (active),–
COc1cc(OC)nc(NC(=O)NS(=O)(=O)c2ncccc2OCC(F)(F)F)n1,5.87 µM (active),–
CC(C)(C)C(=O)C(Oc1ccc(Cl)cc1)n1cncn1 (configuration not stated),8.49 µM (active),–
CCCCOCN(C(=O)CCl)c1c(CC)cccc1CC,10 µM (active),–
Clc1nc(Cl)nc(Nc2ccccc2Cl)n1,–,inactive
CO/N=C(/C1=NOCCO1)c1ccccc1Oc1ncnc(Oc2ccccc2Cl)c1F,0.705 µM (active),–
C=CCOC(=O)C(C)(C)OC(=O)c1cc(-n2c(=O)cc(C(F)(F)F)n(C)c2=O)ccc1Cl,0.595 µM (active),–
CCCCC(C#N)(Cn1cncn1)c1ccc(Cl)cc1 (configuration not stated),3.82 µM (active),–
CCN(CC)C(=O)C(C)Oc1cccc2ccccc12 (configuration not stated),4.43 µM (active),–
COc1ccc(-c2ccccc2)cc1NNC(=O)OC(C)C,2.96 µM (active),–
CCOP(=S)(OCC)Oc1nc(Cl)n(C(C)C)n1,3.46 µM (active),–
Nc1cnn(-c2ccccc2)c(=O)c1Cl,7.35 µM (active),–
CC1(C)CCC(=Cc2ccc(Cl)cc2)C1(O)Cn1cncn1 (configuration not stated),0.0126 µM (active),–
COCC(=O)N(c1c(C)cccc1C)C(C)C(=O)OC (configuration not stated),4.46 µM (active),–
CCCCC(O)(Cn1cncn1)c1ccc(Cl)cc1Cl (configuration not stated),0.995 µM (active),–
COC(=O)NC(=S)Nc1ccccc1NC(=S)NC(=O)OC,7.66 µM (active),–
CCNP(=S)(OC)O/C(C)=C/C(=O)OC(C)C (configuration not stated),1.93 µM (active),–

# Biological target: rat CYP3A2, Cyp3a2 (gene 266682) (UniProt P05183)
# Assay: NVS_ADME_rCYP3A2: NovaScreen (NVS) CYP450-related Enzyme Activity (ADME) Assay for rat CYP3A2 (AID 2283128)
# Summary of the method: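 Cell-free rat CYP3A2 enzyme assay with fluorescent substrate, read 0.5 h after dosing. Primary duplicate screen at 10 uM; actives run in concentration-response up to 20 uM, relative to acetonitrile baseline.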
# Sequence of rat CYP3A2, Cyp3a2 (gene 266682) (P05183 whole entry, looked up): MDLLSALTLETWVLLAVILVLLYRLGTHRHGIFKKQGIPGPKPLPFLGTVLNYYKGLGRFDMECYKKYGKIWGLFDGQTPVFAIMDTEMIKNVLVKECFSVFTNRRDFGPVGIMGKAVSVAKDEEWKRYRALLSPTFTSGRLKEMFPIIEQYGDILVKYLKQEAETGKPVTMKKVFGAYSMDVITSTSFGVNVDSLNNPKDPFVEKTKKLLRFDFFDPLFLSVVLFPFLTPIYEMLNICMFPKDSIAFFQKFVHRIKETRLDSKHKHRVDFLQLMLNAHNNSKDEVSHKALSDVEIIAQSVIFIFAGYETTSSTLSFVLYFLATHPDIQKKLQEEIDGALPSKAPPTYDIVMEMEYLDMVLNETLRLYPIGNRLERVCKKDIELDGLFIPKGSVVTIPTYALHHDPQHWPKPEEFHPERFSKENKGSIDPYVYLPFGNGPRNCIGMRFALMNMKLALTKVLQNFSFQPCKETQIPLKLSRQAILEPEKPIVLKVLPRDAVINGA
row,Compound,AC50
1,Cc1ccc(N=CN(C)C=Nc2ccc(C)cc2C)c(C)c1,1.23 µM (active)
2,COP(=S)(OC)SCn1nnc2ccccc2c1=O,0.393 µM (active)
3,COC(=O)c1c(C(F)F)nc(C(F)(F)F)c(C2=NCCS2)c1CC(C)C,5.42 µM (active)
4,COP(=S)(OC)Oc1ccc([N+](=O)[O-])c(C)c1,4.29 µM (active)
5,CO/N=C(/C1=NOCCO1)c1ccccc1Oc1ncnc(Oc2ccccc2Cl)c1F,1.18 µM (active)
6,C=CCOC(=O)C(C)(C)OC(=O)c1cc(-n2c(=O)cc(C(F)(F)F)n(C)c2=O)ccc1Cl,0.407 µM (active)
7,CCCCC(C#N)(Cn1cncn1)c1ccc(Cl)cc1 (configuration not stated),2.96 µM (active)
8,CCOc1cc(C(C)(C)C)ccc1C1COC(c2c(F)cccc2F)=N1 (configuration not stated),2.18 µM (active)
9,CCN(CC)C(=O)C(C)Oc1cccc2ccccc12 (configuration not stated),5.34 µM (active)
10,COc1ccc(-c2ccccc2)cc1NNC(=O)OC(C)C,0.832 µM (active)
11,CCOP(=S)(OCC)Oc1nc(Cl)n(C(C)C)n1,1.14 µM (active)
12,CC1(C)CCC(=Cc2ccc(Cl)cc2)C1(O)Cn1cncn1 (configuration not stated),0.225 µM (active)
13,CCCCC(O)(Cn1cncn1)c1ccc(Cl)cc1Cl (configuration not stated),1.6 µM (active)
14,COC(=O)NC(=S)Nc1ccccc1NC(=S)NC(=O)OC,7.25 µM (active)
15,CC(C)=CC1C(C(=O)OCc2coc(Cc3ccccc3)c2)C1(C)C (configuration not stated),7.04 µM (active)
16,CCNP(=S)(OC)O/C(C)=C/C(=O)OC(C)C (configuration not stated),0.528 µM (active)

# From PubChem BioAssay (EPA / NIEHS)
